The list is not random: actives were taken first. Their share in the collection is about 3.7%.
tim23-1 inh: tim23-1 yeast growth inhibition; inhibition, % at 20 µM; AID 463212; S. cerevisiae tim23-1 growth, BacTiter-Glo luminescence, 24 h; 330,000 tested, 1.3% active;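 active = growth inhibition of the mutant yeast at or above 50%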;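 note: temperature-sensitive mutant grown at 25 °C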
NLRP3 yeast inh: blocks the NALP3 inflammasome reconstituted in yeast; Yeast reconstituted NLRP3/ASC/caspase-1, beta-gal luminescence, 24 h; inhibition, % at 10 µM; 330,000 tested, 0.39% active;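 active = inhibition of 50% or more; inactive = inhibition below 50%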
TIM10 inh: inhibits growth of TIM10 yeast strain; 330,000 tested, 1.4% active; inhibition, % at 10 µM; AID 463195; S. cerevisiae TIM10 strain growth, BacTiter-Glo luminescence, 24 h;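 active = inhibition of 40% or more at the single tested concentration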;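 note: wild-type TIM10 isogenic control strain grown at permissive 25 °C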
PfHsp90 yeast 2: reduces growth (ATP signal) of yeast expressing P. falciparum Hsp90 | AID 504621 | S. cerevisiae expressing PfHsp90, BacTiter-Glo ATP, 48 h; yeast lacking PDR1 and PDR3 efflux regulators | inhibition, % at 9.4 µM | 310,000 tested, 0.32% active;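 active = every replicate shows inhibition above about 80%, whatever the replicate mean, limit read from the data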
tim10-1 inh: growth inhibitors of tim10-1 mutant yeast | inhibition, % at 20 µM | S. cerevisiae tim10-1 ts strain growth, BacTiter-Glo, 24 h | 330,000 tested, 2.2% active;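 active = inhibition of at least 40%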;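 note: mutant grown at 25 °C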
tim23-1 conf: confirmation of tim23-1 mutant yeast growth inhibitors; shares compounds with tim23-1 inh; S. cerevisiae tim23-1 growth, BacTiter-Glo luminescence, 24 h; inhibition, % at 20 µM; 4,400 tested, 83% active; AID 463218;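 active = inhibition above about 39% in either of two replicate wells at 20 µM, limit read from the data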;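 note: temperature-sensitive tim23-1 mutant grown at 25 °C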
Each line names hits and unclear results; the compound was inactive in the other large screens (follow-up assays come after a bar, where shown).

CCOc1ccc(C(C)=O)cc1COC(=O)CNC(=O)C12CC3CC(CC(C3)C1)C2	tim23-1 inh 50 | tim23-1 conf inactive
CCC(=O)OCC(=O)[C@@]1(OC(=O)CC)[C@@H](C)C[C@H]2[C@@H]3CCC4=CC(=O)C=C[C@]4(C)[C@@]3(Cl)[C@@H](O)C[C@@]21C	tim23-1 inh 55 | tim23-1 conf 40
CC(C)(C)c1ccc(S(=O)(=O)N2CCSC2)cc1	none
C/C(CC(=O)Nc1ccc(C)c(Cl)c1)=N\NC(=O)c1ccccn1	none
COc1ccc(N(C(=O)CNC(=O)c2cccs2)C(C(=O)NC2CCCC2)c2cccnc2)cc1 (stereo not drawn)	tim23-1 inh 50.0 | tim23-1 conf inactive
Oc1ccc(Cl)cc1CNCc1ccc(Cl)cc1	tim23-1 inh 60 | tim23-1 conf 38
O=Cc1cc2ccccc2nc1SCc1ccc(Cl)c(Cl)c1	tim23-1 inh 60 | tim23-1 conf 44
Cc1ccc(/C=C2/NC(=O)N(c3ccccc3)C2=O)o1	none
COC(=O)c1ccc2c(=O)n(Cc3ccc4c(c3)OCO4)c(=S)[nH]c2c1	none
O=C(CSc1ccccc1)N/N=C/c1ccccc1O	tim23-1 inh 52 | tim23-1 conf 55
CCOC(=O)C1=C(N)Oc2ccc3ccccc3c2C1c1ccc(O)cc1 (stereo not drawn)	none
Cc1cccc(C2=NN(c3ccc(Br)cc3)[C@@H](C(=O)N3CCOC3=O)[C@@H]2C)c1	tim23-1 inh 51 (no result: NLRP3 yeast inh) | tim23-1 conf inactive
O=C(Nc1cc(-c2ccccc2)[nH]n1)c1ccccc1F	tim23-1 inh 51 (no result: PfHsp90 yeast 2) | tim23-1 conf 41
COc1ccc(/C=C2\COc3ccccc3C2=O)c(OC)c1	tim23-1 inh 55 | tim23-1 conf 50
O=C(NCc1ccccc1)c1ccc(N2C(=O)C3CCCCC3C2=O)cc1 (stereo not drawn)	none
O=C(N/N=C/c1cccs1)c1cc(-c2cccc3ccccc23)n[nH]1	tim23-1 inh 51 | tim23-1 conf 48
COCc1[nH]nc2c1C(c1ccsc1)C(C#N)=C(N)O2 (stereo not drawn)	none
Cn1c(=O)c2c(nc(CN3CCc4ccccc4C3)n2Cc2cccc(Cl)c2)n(C)c1=O	tim23-1 inh 51 | tim23-1 conf 54
CCCCN(C(=O)CSc1ncnc2sccc12)c1c(N)n(Cc2ccccc2)c(=O)[nH]c1=O	none
O=C(COC(=O)c1ccc(O)cc1)c1ccc2c(c1)OCCO2	tim23-1 inh 60 (no result: PfHsp90 yeast 2) | tim23-1 conf inactive
CN(CC(=O)Nc1ccccc1Br)C(=O)c1ccccc1OCc1ccccc1Cl	none (no result: tim23-1 inh, NLRP3 yeast inh, TIM10 inh, tim10-1 inh)
O=C(CCCl)Nc1nc2c(s1)CCc1ccccc1-2	tim23-1 inh 70 | tim23-1 conf 74
COCCn1c(SCC(=O)Nc2cccc(C)c2)nnc1C(C)C	tim23-1 inh 50 | tim23-1 conf inactive
COC(=O)c1ccc(-c2ccc(C(c3c(C)[nH][nH]c3=O)c3c(C)[nH][nH]c3=O)o2)cc1	tim23-1 inh 57.1 | tim23-1 conf 37.4
CC1CCCCN1C(=O)c1cc(-c2ccc(Cl)c(Cl)c2)on1 (stereo not drawn)	none
CC(C)(C)c1csc(N/N=C/c2ccc(O)cc2)n1	tim23-1 inh 57 | tim23-1 conf inactive
Cc1cccc(Oc2nc(-c3ccccn3)nc3ccccc23)c1	tim23-1 inh 51 | tim23-1 conf 46
O=C(c1ccccc1)N1C(=O)C(c2ccccc2)Oc2ccccc21 (stereo not drawn)	tim23-1 inh 80 | tim23-1 conf 57
CCN(Cc1ccccc1)C(=O)c1ccc(C)c(S(=O)(=O)N2CCCCC2)c1	tim23-1 inh 50 | tim23-1 conf inactive
Cc1cccc(/C=N/NC(=O)c2cc(Br)ccc2OCc2ccccc2)n1	none
CC(=O)Nc1ccc(NC(=O)c2nc(S(=O)(=O)Cc3cccc(C)c3)ncc2Cl)cc1	none
CCOc1ccccc1N1C(=O)c2ccc(C(=O)Nc3cccnc3)cc2C1=O	tim23-1 inh 50.2 | tim23-1 conf inactive
COC(C/C=C\C(=O)COCc1ccccc1)OC	none (no result: PfHsp90 yeast 2)
CC(C)CCN1C(=O)c2cccc3c(N)ccc(c23)C1=O	tim23-1 inh 65 | tim23-1 conf 47
Cc1ccc(NC(=O)c2cc(S(=O)(=O)NCCc3ccccc3)ccc2F)cc1Cl	none
C/C(=N\Nc1ccc(Cl)cc1)c1ccncc1	tim23-1 inh 54 | tim23-1 conf inactive
CCOC(=O)CNC(=O)CSc1nc2cccnc2n1C1CCCCC1	none
CCCCCn1c(=N)c(S(=O)(=O)c2ccc(Br)cc2)cc2c(=O)n3cccc(C)c3nc21	none

Screening results as filed in PubChem.
